Data taken from PubChem BioAssay (Tox21).
Where “and” joins values, the source holds several entries; their conditions need not be identical. Identical values can stand only once. Results filed as inconclusive are left out. A call without a number means that no potency is given here. Calls of active or inactive are those of the source. Unless noted, calls come from the whole dose curve; as a rule, active = well fitted curve in the direction sought with a large enough effect in the repeat runs; inconclusive = weak or mixed curves; inactive = no such curve, though single readings can be large; an effect the other way counts as inactive or inconclusive.

Columns and labels:
[1] = qHTS assay for small molecule agonists of the p53 signaling pathway (AID 651631; calls by dose curve; note: nearly all actives have a fitted effect of over 15% in size; note: potency is the fitted concentration of half-maximal effect)
Procedure, shortened: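 Quantitative high-throughput format: 4,000 p53RE-bla HCT-116 cells/well, 5 h pre-incubation, 16 h compound exposure at 37 °C, 2 h room-temperature substrate step, fluorescence intensity measured.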

[2] = qHTS assay for small molecules that induce genotoxicity in human embryonic kidney cells expressing luciferase-tagged ATAD5 (AID 651632); note: nearly all actives have a fitted effect of over 15% in size
Procedure, shortened: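 A rise in luciferase signal from ATAD5-tagged HEK293T cells marks genetic stress. Cells were exposed to compounds for 16 hr at 37C, 5% CO2, then luciferase was quantified after a 30 min room-temperature incubation with Amplite.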

[3] = qHTS assay for small molecule agonists of the p53 signaling pathway - cell viability (AID 651633; calls by dose curve;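 note: p53RE-bla HCT reporter cells with a stable beta-lactamase p53 reporter; series mostly up to about 83 µM; nearly all actives have a fitted effect of over 30% in size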)
Procedure, shortened: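 p53RE-bla cells were treated with compound for 16 hours at 37 C. Cytotoxicity was then measured as CellTiter-Glo luminescence after 30 min at room temperature.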

[4] = qHTS assay for small molecules that induce genotoxicity in human embryonic kidney cells expressing luciferase-tagged ATAD5 - cell viability (AID 651634; calls by dose curve; note: nearly all actives have a fitted effect of over 25% in size; note: potency is the fitted concentration of half-maximal effect)
Procedure, shortened: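 Cytotoxicity counter-readout: after 15.5 hr compound treatment at 37C, live-cell protease activity in ATAD5-luciferase HEK293T cells measured by CellTiter-Fluor fluorescence, 30 min development at 37C.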

[5] = qHTS assay for small molecule disruptors of the mitochondrial membrane potential - cell viability (AID 720634; calls by dose curve;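 note: human HepG2 liver cancer cells; series mostly up to about 83 µM; nearly all actives have a fitted effect of over 20% in size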)
Procedure, shortened: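 Cytotoxicity was quantified from ATP content by CellTiter-Glo luminescence in the same wells as the MMP dye read-out. HepG2 (2,000 cells/well) were plated overnight and exposed to compounds for 1 hr at 37 C.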

[6] = qHTS assay to test for compound auto fluorescence at 590 nm (red) in HepG2 cells (AID 720674)
Procedure, shortened: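 Seeding: 2,000 HepG2 cells/well, MEM/10% FBS, overnight 37 C. Dosing: compound vs DMSO. Incubation: 1 hr, 37 C, 5% CO2. Read: fluorescence 540 ex/590 em, Rose Bengal sodium as red reference.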

[7] = qHTS assay to test for compound auto fluorescence at 535 nm (green) in HepG2 cells (AID 720675)
[8] = qHTS assay to test for compound auto fluorescence at 460 nm (blue) in HEK293 cells (AID 720678)
Procedure, shortened: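 HEK293 cells (2,000/well, medium with 10% dialyzed FBS) attached 4-5 hr, then exposed to compound overnight at 37C, 5% CO2. Blue fluorescence read at 405/460 nm, with triamterene as reference fluorophore.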

[9] = qHTS assay to test for compound auto fluorescence at 590 nm (red) in HEK293 cells (AID 720679)
Procedure, shortened: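 HEK293 cells (2,000/well, 10% dialyzed FBS) attached 4-5 hr, then dosed with compound or DMSO and incubated overnight at 37C, 5% CO2. Red fluorescence read at 540/590 nm, Rose Bengal sodium as reference fluorophore.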

[10] = qHTS assay to test for compound auto fluorescence at 535 nm (green) in HEK293 cells (AID 720680)
[11] = qHTS assay to test for compound auto fluorescence at 460 nm (blue) in HEK293 cell free culture (AID 720681)
Procedure, shortened: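 Compounds were added to cell-free DMEM with 10% FBS and fluorescence read directly. The blue channel used 405 nm excitation and 460 nm emission, with triamterene as the reference fluorophore.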

[12] = qHTS assay to test for compound auto fluorescence at 535 nm (green) in HEK293 cell free culture (AID 720682)
Procedure, shortened: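 Measurement is a direct plate read of green fluorescence (485 nm in, 535 nm out) after compound addition to serum-supplemented DMEM lacking cells, with fluorescein used to express intensities.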

[13] = qHTS assay to test for compound auto fluorescence at 590 nm (red) in HEK293 cell free culture (AID 720683)
Procedure, shortened: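 Cell-free wells of DMEM with 10% FBS received compound, and intrinsic fluorescence was read at excitation/emission 540/590 nm. Values expressed as equivalence to Rose Bengal sodium.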

[14] = qHTS assay to test for compound auto fluorescence at 590 nm (red) in HepG2 cell free culture (AID 720684)
Procedure, shortened: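 Rose Bengal sodium served as the reference for red signal. Test compounds were dispensed into serum-containing MEM (10% FBS) without cells, and plates were read at 540/590 nm.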

[15] = qHTS assay to test for compound auto fluorescence at 460 nm (blue) in HepG2 cell free culture (AID 720685)
Procedure, shortened: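 Cell-free plates of MEM plus 10% FBS received 23 nL compound or DMSO vehicle; blue-channel (405/460 nm) intensity scored against triamterene as reference fluorophore.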

[16] = qHTS assay to test for compound auto fluorescence at 535 nm (green) in HepG2 cell free culture (AID 720686)
[17] = qHTS assay to test for compound auto fluorescence at 460 nm (blue) in HepG2 cells (AID 720687)
Procedure, shortened: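 HepG2 cells in MEM with 10% FBS, attached overnight at 37 C, were exposed to compound or DMSO for 1 hr at 37 C, 5% CO2. Blue fluorescence was read at 405/460 nm, with triamterene as reference fluorophore.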

[18] = qHTS assay for small molecule disruptors of the mitochondrial membrane potential (AID 720635); note: potency is the fitted concentration of half-maximal effect
Procedure, shortened: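 HepG2 cells exposed to compound 1 hr at 37C, then Mito-MPS dye 30 min. Ratio read of aggregate (540/590 nm) versus monomer (490/535 nm) fluorescence.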

[19] = target: Glucocorticoid receptor (Homo sapiens) (UniProt P04150); test: qHTS assay to identify small molecule agonists of the glucocorticoid receptor (GR) signaling pathway (AID 720691; active = well fitted activation curve with a large enough effect in the signal ratio in the repeat runs, not every such curve was filed as active; the % refers to the signal ratio)
Procedure, shortened: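 Agonist-mode qHTS in HeLa cells stably expressing a glucocorticoid-response-element beta-lactamase reporter. Fluorescence intensity read with FRET substrate (2 h, room temperature) after 18 h compound treatment at 37 C.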

[20] = target: Glucocorticoid receptor (Homo sapiens) (UniProt P04150); test: qHTS assay to identify small molecule antagonists of the glucocorticoid receptor (GR) signaling pathway (AID 720692; active = well fitted inhibition curve with a large enough effect in the signal ratio in the repeat runs, not every such curve was filed as active; the % refers to the signal ratio)
Procedure, shortened: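 Inhibition of dexamethasone-driven (5 nM final) beta-lactamase expression was measured in GRE-reporter HeLa cells over 18 h at 37C. Fluorescence was read after 2 h with the B/G FRET substrate at room temperature.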

Sequence of Glucocorticoid receptor (Homo sapiens) (P04150 whole entry, looked up): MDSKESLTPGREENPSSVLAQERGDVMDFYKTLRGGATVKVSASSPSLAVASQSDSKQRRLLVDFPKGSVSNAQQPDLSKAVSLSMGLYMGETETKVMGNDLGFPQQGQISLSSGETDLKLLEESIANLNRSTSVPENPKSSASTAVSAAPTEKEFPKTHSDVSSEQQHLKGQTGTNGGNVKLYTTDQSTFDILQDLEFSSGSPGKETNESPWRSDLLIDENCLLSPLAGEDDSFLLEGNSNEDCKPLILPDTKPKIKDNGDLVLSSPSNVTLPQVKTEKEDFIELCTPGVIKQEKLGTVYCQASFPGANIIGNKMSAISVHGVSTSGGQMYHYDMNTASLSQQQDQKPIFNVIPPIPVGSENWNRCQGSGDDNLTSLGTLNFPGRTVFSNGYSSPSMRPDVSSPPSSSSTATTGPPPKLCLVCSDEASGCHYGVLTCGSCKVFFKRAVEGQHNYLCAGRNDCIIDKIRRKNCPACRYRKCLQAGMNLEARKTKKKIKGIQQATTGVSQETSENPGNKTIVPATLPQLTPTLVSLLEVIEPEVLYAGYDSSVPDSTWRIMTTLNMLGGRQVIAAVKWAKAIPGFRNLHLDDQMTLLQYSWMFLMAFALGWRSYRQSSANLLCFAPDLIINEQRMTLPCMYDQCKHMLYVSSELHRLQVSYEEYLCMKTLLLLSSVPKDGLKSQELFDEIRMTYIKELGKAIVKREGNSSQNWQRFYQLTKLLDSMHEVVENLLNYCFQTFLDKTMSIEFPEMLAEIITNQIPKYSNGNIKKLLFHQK

| Structure (SMILES) | Potency [1] | Potency [2] | Potency [3] | Potency [4] | Potency [5] | outcome [6] | outcome [7] | Potency [8] | outcome [9] | outcome [10] | Potency [11] | outcome [12] | outcome [13] | outcome [14] | Potency [15] | outcome [16] | Potency [17] | Potency [18] | outcome [19] | Potency [20] |
| --- | --- | --- | --- | --- | --- | --- | --- | --- | --- | --- | --- | --- | --- | --- | --- | --- | --- | --- | --- | --- |
| O=c1c(O)c(-c2ccc(O)c(O)c2)oc2cc(O)cc(O)c12 | 49 µM (active) | inactive | inactive | 54.5 µM (active) | inactive | inactive | inactive | inactive | inactive | inactive | inactive | inactive | inactive | inactive | inactive | inactive | inactive |  |  |  |
| CCOC(=O)CC(=O)OCC | inactive | inactive | inactive | inactive | inactive | inactive | inactive | inactive | inactive | inactive | inactive | inactive | inactive | inactive | inactive | inactive | inactive | inactive | inactive | inactive |
| COC(=O)CCCCC(=O)OC | inactive | inactive | inactive | inactive | inactive | inactive | inactive | inactive | inactive | inactive | inactive | inactive | inactive | inactive | inactive | inactive | inactive | inactive | inactive | inactive |
| COc1ccc(N)c(OC)c1 | inactive | inactive | inactive | inactive | inactive | inactive | inactive | inactive | inactive | inactive | inactive | inactive | inactive | inactive | inactive | inactive | inactive | 54.5 µM (active) | inactive | inactive |
| CCCCCCCC(=O)O | inactive | inactive | inactive | inactive | inactive | inactive | inactive | inactive | inactive | inactive | inactive | inactive | inactive | inactive | inactive | inactive | inactive | inactive | inactive | inactive |
| CC(C)=CCC/C(C)=C/C=O | inactive | inactive | inactive | inactive | inactive | inactive | inactive | inactive | inactive | inactive | inactive | inactive | inactive | inactive | inactive | inactive | inactive | inactive | inactive | inactive |
| CC(=O)c1nccs1 | inactive | inactive | inactive | inactive | inactive | inactive | inactive | inactive | inactive | inactive | inactive | inactive | inactive | inactive | inactive | inactive | inactive | inactive | inactive | inactive |
| CC1(C)C(=O)N(Cl)C(=O)N1Cl | inactive | inactive | inactive | inactive | inactive | inactive | inactive | inactive | inactive | inactive | inactive | inactive | inactive | inactive | inactive | inactive | inactive | inactive | inactive | inactive |
| CC/C(C)=N/O | inactive | inactive | inactive | inactive | inactive | inactive | inactive | inactive | inactive | inactive | inactive | inactive | inactive | inactive | inactive | inactive | inactive | inactive | inactive | inactive |
| C=C(CC(=O)O)C(=O)O | inactive | inactive | inactive | inactive | inactive | inactive | inactive | inactive | inactive | inactive | inactive | inactive | inactive | inactive | inactive | inactive | inactive | inactive | inactive | inactive |
| Brc1ccc(Oc2ccc(Br)cc2)cc1 | inactive | inactive | inactive | inactive | inactive | inactive | inactive | inactive | inactive | inactive | inactive | inactive | inactive | inactive | inactive | inactive | inactive | 21.7 µM (active) and 27.3 µM (active) | inactive | inactive |
| O=C(O)C1=NN(c2ccc(S(=O)(=O)O)cc2)C(=O)C1 | inactive | inactive | inactive | inactive | inactive | inactive | inactive | inactive | inactive | inactive | inactive | inactive | inactive | inactive | inactive | inactive | inactive | inactive | inactive | inactive |
| COC(=O)/C=C\C(=O)OC | inactive | inactive | inactive | inactive | inactive | inactive | inactive | inactive | inactive | inactive | inactive | inactive | inactive | inactive | inactive | inactive | inactive |  | inactive |  |
| CCCN(CCC)C(=O)SCC | inactive | inactive | inactive | inactive | inactive | inactive | inactive | inactive | inactive | inactive | inactive | inactive | inactive | inactive | inactive | inactive | inactive | inactive | inactive | inactive |
